Measurements reported in PubChem BioAssay (NCATS).
Records with an inconclusive call do not appear. Activity calls are given as the source filed them. Unless noted, calls come from the whole dose curve; as a rule, active = well fitted cell-killing curve with a large enough effect; inconclusive = small, poorly fitted or top-dose-only effect, or effect the other way; inactive = no such curve, though single readings can be large or run the other way.

Columns and labels:
[1] = Quantitative High-Throughput drug screen in 47 multiple myeloma cell lines against the NCATS MIPE library collection: PCM6_Riken cell viability assay (AID 1919870); conditions: CellTiter-Glo ATP, 48 h; series mostly up to 45.8 µM; note: nearly all actives have a fitted effect of over 30% in size; note: potency is the fitted concentration of half-maximal effect
Procedure, shortened: (§1)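 500 cells/well per myeloma line exposed to pinned MIPE 4.0 compounds for 48 h at 37 °C, 5% CO2. Viability read as ATP by CellTiter-Glo luminescence, normalised to DMSO-only (100%) and media-only (0%) wells.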

[2] = Quantitative High-Throughput drug screen in 47 multiple myeloma cell lines against the NCATS MIPE library collection: RPMI8226_ATCC cell viability assay (AID 1919871); conditions: RPMI8226 myeloma viability, CellTiter-Glo ATP luminescence, 48 h; series mostly up to 45.8 µM; note: nearly all actives have a fitted effect of over 30% in size; note: potency is the fitted concentration of half-maximal effect
Procedure, shortened: as §1

[3] = Quantitative High-Throughput drug screen in 47 multiple myeloma cell lines against the NCATS MIPE library collection: KMS11_JCRBsus cell viability assay (AID 1919873); conditions: KMS11 myeloma viability, CellTiter-Glo ATP luminescence, 48 h; series mostly up to 45.8 µM; note: nearly all actives have a fitted effect of over 50% in size; note: potency is the fitted concentration of half-maximal effect
Procedure, shortened: as §1

[4] = Quantitative High-Throughput drug screen in 47 multiple myeloma cell lines against the NCATS MIPE library collection: KMS28BM_JCRB cell viability assay (AID 1919874); conditions: CellTiter-Glo ATP, 48 h; series mostly up to 45.8 µM; note: nearly all actives have a fitted effect of over 35% in size; note: potency is the fitted concentration of half-maximal effect
Procedure, shortened: as §1

[5] = qHTS drug screen for cell cycle checkpoint inhibitors in PARPi-resistant BRCA-mutant ovarian cancer cell lines. (AID 1963452; calls by dose curve); conditions: PEO1/OlaR viability, CellTiter-Glo luminescence, 96 h, stronger effect = lower value
Procedure, shortened: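 PEO1, PEO4 and PEO1/OlaR ovarian cancer cells, 600 per well, exposed 96 h at 37C to a dilution series. Viability read by CellTiter-Glo luminescence, normalized to DMSO and empty wells; activity summarized as Z-AUC.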

[6] = Quantitative High-Throughput drug screen in 47 multiple myeloma cell lines against the NCATS MIPE library collection: PE2_PLB cell viability assay (AID 1919869); conditions: PE2_PLB myeloma cells viability, ATP luminescence, 48 h; series mostly up to 45.8 µM; note: nearly all actives have a fitted effect of over 35% in size; note: potency is the fitted concentration of half-maximal effect
Procedure, shortened: as §1

[7] = Quantitative High-Throughput drug screen in 47 multiple myeloma cell lines against the NCATS MIPE library collection: OPM2_DSMZ cell viability assay (AID 1919872); conditions: OPM2 myeloma viability, CellTiter-Glo ATP luminescence, 48 h; series mostly up to 45.8 µM; note: nearly all actives have a fitted effect of over 30% in size
Procedure, shortened: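 Inhibition of cell viability is measured here. Each line was plated at 500 cells per well, treated with MIPE 4.0 drugs, kept 48 hours at 37C, then assayed for ATP content by CellTiter-Glo luminescence.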

[8] = qHTS for identification of novel therapeutic agents for treatment of microphthalmiaassociated transcription factor (MiT) renal cell carcinoma (RCC) (AID 1963991); conditions: CellTiter-Glo, 48 h, stronger effect = lower value
Procedure, shortened: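 Viability of three TFE3-fusion renal carcinoma lines measured by CellTiter-Glo after 48 h treatment with each of 1912 compounds at 11 concentrations. Responses scaled between DMSO (100%) and empty wells (0%) before curve fitting.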

[9] = measured here: PEO1 parental Z-AUC
[10] = TFE3-RCC UOK109 viability, measured here: UOK109 Z-AUC
[11] = TFE3-RCC viability, measured here: UOK124 Z-AUC
[12] = TFE3-RCC viability, measured here: UOK145 Z-AUC

Row | Structure (SMILES) | Potency [1] | Potency [2] | Potency [3] | Potency [4] | Z-AUC [5] | Z-AUC [5, 9] | Z-AUC ([5]; measured here: PEO4 Z-AUC) | Potency [6] | Potency [7] | z-score [8, 10] | z-score [8, 11] | z-score [8, 12]
1 | CCOC(=O)[C@H](CCc1ccccc1)N[C@H]1CS[C@H](c2cccs2)CN(CC(=O)O)C1=O | 1.05 µM (active) | 16.6 µM (active) | 1.66 µM (active) | 0.59 µM (active) | -0.655 (inactive) | -0.787 | -0.726 |  |  |  |  | 
2 | Cc1cccc(Nc2ccncc2S(=O)(=O)NC(=O)NC(C)C)c1 |  |  |  |  |  |  |  | inactive | inactive | 0.581 | 0.17 | 0.58
3 | CCN1CCCC1CNC(=O)c1cc(S(N)(=O)=O)ccc1OC (stereo not drawn) |  | inactive | inactive | inactive |  |  |  |  | inactive | 0.447 | 0.683 | 0.799
4 | Clc1ccccc1CN1CCc2sccc2C1 |  | inactive |  |  | 0.114 (inactive) | 0.0683 | 0.329 |  |  | 0.71 | 0.609 | 0.692
5 | CC[C@H](C)C(=O)O[C@H]1C[C@@H](C)C=C2C=C[C@H](C)[C@H](CC[C@@H]3C[C@@H](O)CC(=O)O3)[C@H]21 | inactive |  | 20.9 µM (active) | 23.5 µM (active) | 1 (inactive) | 1.47 | 1.3 |  |  |  |  | 
6 | CC(C)OC(=O)OCOP(=O)(CO[C@H](C)Cn1cnc2c(N)ncnc21)OCOC(=O)OC(C)C | 16.6 µM (active) |  | inactive | 14.8 µM (active) |  |  |  |  | inactive | 0.412 | 0.776 | 0.601
7 | CC(=O)[C@H]1CC[C@H]2[C@@H]3CCC4=CC(=O)CC[C@]4(C)[C@H]3CC[C@]12C |  |  | 18.7 µM (active) | 16.6 µM (active) |  |  |  |  |  |  |  | 
8 | COc1ccc(-c2ccc3cc(C(=O)O)ccc3c2)cc1C12CC3CC(CC(C3)C1)C2 |  | 0.833 µM (active) | inactive |  | 0.117 (inactive) | -0.0792 | -0.489 |  | inactive |  |  | 
9 | CCN(CC)CC#CCOC(=O)C(O)(c1ccccc1)C1CCCCC1 (stereo not drawn) |  |  |  |  |  |  |  | inactive | inactive | 0.714 | 0.353 | 0.607
10 | COc1ccc2c(c1)c(CC(=O)OCC(=O)O)c(C)n2C(=O)c1ccc(Cl)cc1 | inactive | inactive | inactive |  |  |  |  |  | inactive | 1.12 | 1.19 | 0.507
11 | CN(C)CCc1c[nH]c2ccc(CS(=O)(=O)N3CCCC3)cc12 |  | inactive |  | inactive | 1.7 (inactive) | 1.58 | 1.04 |  |  | -0.684 | -0.106 | 0.603
12 | CCn1cc(C(=O)O)c(=O)c2cc(F)c(N3CCNCC3)nc21 | inactive | inactive |  | inactive |  |  |  |  | inactive | 0.63 | -0.25 | 0.63
13 | CCc1cc(C(N)=S)ccn1 | inactive | inactive | inactive | inactive | 0.368 (inactive) | -0.0543 | -0.17 |  | inactive |  |  | 
14 | O=S(=O)(c1cccc2cnccc12)N1CCCNCC1 | 16.6 µM (active) | inactive | inactive |  | -0.00128 (inactive) | -0.265 | 0.443 |  | inactive |  |  | 
15 | COC(=O)Nc1nc2ccc(S(=O)c3ccccc3)cc2[nH]1 (stereo not drawn) |  |  | 8.33 µM (active) |  | 0.889 (inactive) | 0.292 | 0.543 |  |  |  |  | 
16 | C[C@]12C=CC(=O)C=C1CC[C@@H]1[C@@H]2C(=O)C[C@@]2(C)[C@H]1CC[C@]2(O)C(=O)CO | inactive | inactive | inactive | inactive | -0.919 (inactive) | -0.762 | -0.828 |  |  | 1.31 | 1.23 | -3.21
17 | O=C(O)CCn1c2c(c3ccccc31)C[C@H](NS(=O)(=O)c1ccc(F)cc1)CC2 |  |  |  |  | 0.321 (inactive) | 0.0173 | 0.558 |  |  | 0.68 | 0.798 | 0.766
18 | CCCCOc1ccc(CC(=O)NO)cc1 | inactive |  |  | inactive | -0.866 (inactive) | -0.714 | -0.748 |  |  |  |  | 
19 | Nc1nc(N)nc(-c2cc(Cl)ccc2Cl)n1 | inactive | inactive |  |  | 0.87 (inactive) | 0.667 | 0.862 |  | inactive | 0.0738 | 0.434 | 0.276
20 | CO[C@@H]1[C@@H](OC(N)=O)[C@@H](O)[C@H](Oc2ccc3c(O)c(NC(=O)c4ccc(O)c(CC=C(C)C)c4)c(=O)oc3c2C)OC1(C)C |  |  |  |  | -0.0911 (inactive) | 0.276 | 0.63 | 6.62 µM (active) |  | 0.755 | 0.269 | 0.567
21 | COc1cc2ncnc(Nc3cccc(Cl)c3)c2cc1OC |  |  | 18.7 µM (active) |  | 0.0605 (inactive) | 0.96 | 0.239 |  | inactive |  |  | 
22 | O=C(O)c1ccc(-n2nc(-c3ccccc3O)nc2-c2ccccc2O)cc1 | 23.5 µM (active) |  |  |  | 0.434 (inactive) | -0.254 | -0.47 |  | inactive |  |  | 
23 | N[C@@H](Cc1ccc(O)c(O)c1)C(=O)O |  | inactive |  | inactive | -0.0147 (inactive) | 0.128 | 0.735 |  |  | 0.912 | 0.453 | 0.282
24 | Nc1nc(N)c2nc(CNc3ccc(C(=O)NC(CCC(=O)O)C(=O)O)cc3)cnc2n1 (stereo not drawn) |  |  | 0.0526 µM (active) | 0.0296 µM (active) | 0.0258 (inactive) | 0.192 | 1.1 |  |  |  |  | 
25 | CC[C@H](NC(C)C)[C@H](O)c1ccc(O)c2[nH]c(=O)ccc12 | inactive |  |  | inactive | -0.979 (inactive) | 0.0863 | 0.0233 |  | inactive | 0.709 | 0.735 | 1.42
26 | O=S(=O)(O)CCS |  | inactive | inactive | inactive | 0.603 (inactive) | 1.56 | 1.53 |  | inactive | -0.566 | 1.05 | -0.757
27 | CS(=O)(=O)c1ccc([C@@H](O)[C@@H](CO)NC(=O)C(Cl)Cl)cc1 | 16.6 µM (active) | 2.35 µM (active) | 11.8 µM (active) |  |  |  |  |  | inactive |  |  | 
28 | O=C(N[C@H](CO)[C@H](O)c1ccc([N+](=O)[O-])cc1)C(Cl)Cl |  |  | inactive |  |  |  |  |  | inactive |  |  | 
